Assay outcomes (PubChem BioAssay)
The list is not random: actives were taken first. Their share in the collection is about 2.1%.
aSyn 5UTR inh: MLPCN primary screen, SNCA 5' untranslated region | alpha-synuclein 5'UTR reporter, inhibitor activity | inhibition, % (tested at 7.5 µM) | 300,000 compounds, 0.82% hits; in the data active = inhibition above about 60%;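 also: H4 neuroglioblastoma cells stably carrying SNCA 5'UTR luciferase fusion; 0% = DMSO wells and 100% = positive control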
MITF TRPM1 inh: inhibitors of MITF-driven TRPM1 promoter in melanoma cells | SK-MEL-5 TRPM1 promoter luciferase, 24 h | inhibition, % at 12.5 µM | 330,000 compounds, 0.83% hits | AID 488899;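 active = mean inhibition across replicates of 60% or more, whatever share of single replicates reaches that level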
PAX8 inh HTS: inhibitors of PAX8 transcriptional activity in RMG-I cells; RMG-I TPO-luciferase reporter, SteadyGlo, 24 h; inhibition, % at 12.6 µM; 360,000 compounds, 1.2% hits; AID 652154;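 active = mean replicate inhibition at least 60% with every replicate also reaching 60%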;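 also: luciferase light reporting Pax8 driven TPO promoter activity; plate controls were median of neutral control wells for no effect and mitoxantrone controls for full effect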
EBV LMP1 NFkB: Epstein-Barr LMP1 NF-kappaB reporter inhibition | LMP1-induced NF-kappaB luciferase reporter cells, luminescence | inhibition, % at 12.5 µM | 350,000 compounds, 0.69% hits; in the data active = inhibition above about 41%;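 also: 0% = neutral control wells and 100% = reference inhibitor control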
Shn3 3UTR inh: inhibitors of Schnurri-3 3'UTR reporter in osteoblasts. Clone20 osteoblast Shn3 3'UTR firefly luciferase, 24 h. 360,000 compounds, 0.52% hits. inhibition, % at 12.5 µM. AID 588674;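 active = mean inhibition of at least 75% with every replicate also reaching 75%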;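 also: 0% = median of neutral control wells and 100% = pilot-screen positive control compound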
Active calls of the source: *; ? = inconclusive; / = no result shown.

SMILES	aSyn 5UTR inh	MITF TRPM1 inh	PAX8 inh HTS	EBV LMP1 NFkB	Shn3 3UTR inh
CCOC(=O)CCS(=O)(=O)c1nc(-c2ccccc2)cc(C(F)(F)F)n1	-129.3	85.1*	/	-23.8	97.6*
Cc1ccc2c(CC(=O)OCC(=O)Nc3ccc(Cl)cn3)coc2c1	-4.1	5.4	119.0*	3.3	-15.6
O=C(NC1CCCCCC1)c1ccc([N+](=O)[O-])s1	/	70.8*	37.8	-13.1	-6.3
C[C@H]1CCCCO[C@H](CN(C)C(=O)Nc2ccc(C(F)(F)F)cc2)[C@@H](C)CN([C@@H](C)CO)C(=O)c2cc(NC(=O)Nc3ccccc3)ccc2O1	/	/	80.9*	/	/
CCc1ccc(OCC(=O)NC(NC(=S)Nc2ccc(Cl)cc2)C(Cl)(Cl)Cl)cc1 (stereo not drawn)	-11.3	30.4	81.8*	1.9	86.3*
CC(C)NCC(O)COc1cccc2ccccc12 (stereo not drawn)	-21.0	6.6	-15.9	51.8*	80.5
C[C@@H]1CN([C@@H](C)CO)C(=O)c2cc(NC(=O)Nc3ccc(F)cc3)ccc2O[C@@H](C)CCCCO[C@@H]1CN(C)S(=O)(=O)c1ccccc1	/	/	-13.3	/	/
COc1ccc(-c2cc(C(F)(F)F)nc(S(=O)(=O)CCCC(=O)Nc3cccnc3Cl)n2)cc1OC	/	79.2*	71.5*	-7.4	96.1*
CCOC(=O)C1=C(C)NC(=O)CC1c1cc2c(cc1[N+](=O)[O-])OCO2 (stereo not drawn)	-0.8	2.8	15.4	0.1	16.6
CN(C)c1ncnc2c1ncn2C1OC(CO)C(O)C1O (stereo not drawn)	108.0*	42.0	/	35.9	95.7*
Cc1ccc(NC(=O)c2ccc(S(=O)(=O)N3CCOCC3)cc2)cc1	-20.0	-28.6	-28.1	-11.3	-9.4
C=CC(=O)Nc1sc2c(c1C(N)=O)CCCC2	11.3	/	80.0*	-17.4	-0.5
COc1ccc(-c2cn(CC[C@H]3CC[C@@H](NC(=O)Cc4ccccn4)[C@H](CO)O3)nn2)cc1	/	/	76.6*	/	/
Cc1cc(C)c(S(=O)(=O)/N=C2\C=C(NS(=O)(=O)c3ccccc3)C(=O)c3ccccc32)c(C)c1	34.2	24.7	24.1	-0.1	9.2
O=S(=O)(NCC1CCCO1)c1cccc(S(=O)(=O)N2CCCC2)c1 (stereo not drawn)	-3.2	-5.1	/	-1.8	-0.9
c1c2c(cc3sc(N4CCOCC4)nc13)OCCO2	94.2*	44.5	38.1	62.5*	42.9
Cc1ccnc(NC(c2ccccc2)c2ccc3cccnc3c2O)c1 (stereo not drawn)	/	30.7	50.5	13.9	38.7
CC(NC(=O)CN(c1cccc(C(F)(F)F)c1)S(=O)(=O)c1ccc(Cl)c([N+](=O)[O-])c1)c1ccccc1 (stereo not drawn)	3.5	79.3*	61.3*	8.0	4.7
FC(F)(F)c1nnc(-c2ccccc2)nc1Sc1ccc(Cl)cc1	-1.0	42.4	/	1.5	91.7*
COC(=O)c1cc2c(c3c4cc(C)ccc4n(S(=O)(=O)c4ccc(OC)cc4)c13)C(=O)N(Cc1ccc(C(F)(F)F)cc1)C2	/	/	-197.0	/	/
O=C1Nc2c(c(=O)[nH]c(=O)n2-c2ccccc2)C(C(F)(F)F)(C(F)(F)F)N1	-6.7	8.2	/	-15.1	-20.4
COc1ccc(-c2ccc(=O)[nH]n2)cc1	41.0	4.6	/	15.0	-37.7
CCOC(=O)c1cc(-c2ccccc2)n(CC(=O)Nc2cccc(OC)c2)c1C	0.5	13.1	4.0	53.2*	15.8
CCOc1ccc(-n2ccnc(SCC(=O)NCc3cccc(OC)c3)c2=O)cc1	3.8	-0.5	-0.4	0.9	-3.6
O=C(N/N=C/C(Br)=C/c1ccccc1)c1ccncc1	-50.8	18.6	7.0	-7.0	18.0
SMILES	aSyn 5UTR inh	MITF TRPM1 inh	PAX8 inh HTS	EBV LMP1 NFkB	Shn3 3UTR inh
O=C(Nc1ccncc1)c1ccc(Cl)c(Cl)c1	-25.4	-9.4	10.7	-1.3	2.7
Nc1ccc(C(=O)N/N=C/c2cn(Cc3ccccc3F)c3ccccc23)cc1	72.4*	7.2	-0.9	14.1	20.8
CN(C)N=Nc1nc[nH]c1C(N)=O	/	-3.3	102.5*	-13.9	23.7
C=C1CC2(CC(c3ccccc3)OC(c3ccccc3)C2)OC1=O (stereo not drawn)	/	107.2*	0.4	-2.6	97.1*
CCCNC(=O)c1[nH]c(C)c(C(=O)OCC)c1C	-25.2	/	/	/	/
COc1ccc(C(=O)COC(=O)CN2C(=O)C3C4C=CC(C4)C3C2=O)cc1 (stereo not drawn)	3.4	4.0	/	1.3	-11.3
N#Cc1ccc(NC(=O)Nc2cccc(C#N)c2)cc1	-33.0	-24.0	0.6	4.3	12.2
Nc1nc(=S)c2ncn([C@@H]3O[C@H](CO)[C@@H](O)[C@H]3O)c2[nH]1	/	72.0*	97.3*	-39.5	19.1
Cc1ccc(-n2c(-c3nn(C)c(C)c3Cl)n[nH]c2=S)cc1	7.1	12.8	-6.3	-9.2	6.8
CCCNC(=O)N1C[C@@H]2[C@H](c3ccccc31)[C@@H](CO)N2Cc1ccc(F)cc1	/	/	11.8	/	/
C[C@@H]1CCCCO[C@@H](CN(C)C(=O)Nc2ccccc2)[C@@H](C)CN([C@H](C)CO)C(=O)c2cc(NC(=O)Nc3ccc(C(F)(F)F)cc3)ccc2O1	/	/	4.8	/	/
C[C@@H]1CN([C@@H](C)CO)C(=O)c2c(c3ccccc3n2C)-c2ccccc2CO[C@@H]1CN(C)S(=O)(=O)c1cccc(F)c1	/	/	-55.2	/	/
O=C1CN(S(=O)(=O)c2cccc(F)c2)C[C@H]2[C@@H](c3ccc(-c4ccccc4)cc3)[C@@H](CO)N12	/	/	-12.9	/	/
COc1cc(OC)cc(C(=O)N[C@H](C(=O)OCn2nnc3ccccc3c2=O)C(C)C)c1	2.5	9.3	1.6	7.9	-3.0
COc1cccc(S(=O)(=O)N(C)C[C@H]2OCc3ccccc3-c3c(n(C)c4ccccc34)C(=O)N([C@H](C)CO)C[C@H]2C)c1	/	/	85.8*	/	/
CCOC(=O)CSc1nnc(-c2cccnc2)o1	-13.5	-5.8	/	0.9	-6.9
N#CCCn1c(-c2nonc2NC(=O)c2ccccc2Cl)nc2ccccc21	16.2	0.1	/	14.6	14.9
Cc1ccc(NC(=S)N2CCC(c3ccc(C)cc3)C2)cc1 (stereo not drawn)	-50.5	-21.4	-48.2	2.8	12.2
CCOC(=O)CS(=O)(=O)c1nc(-c2ccccc2)cc(C(F)(F)F)n1	-20.5	101.5*	/	?	97.4*
COc1ccccc1CNCC(O)Cn1c2ccccc2c2ccccc21 (stereo not drawn)	16.1	83.6*	9.5	-16.9	28.2
COc1nc(-c2ccccc2)cc(-c2ccc3c(c2)OCO3)c1C#N	64.4*	33.7	10.2	6.1	4.9
CCC(C)NC(=O)CSc1nc2c(sc(=S)n2Cc2ccco2)c(=O)n1-c1ccccc1 (stereo not drawn)	7.7	1.8	/	-6.5	21.6
COc1ccc(S(=O)(=O)N2CCCCCC2)cc1C(=O)OCc1cccc(OC)c1OC	3.2	0.4	12.5	45.9*	-13.0
O=C(C1CC1)N1CCN(Cc2ccccc2)CC1	-10.0	5.9	20.1	-5.4	5.4
CCc1nc2c(OCc3cc(Cl)cc(Cl)c3)cccn2c1N(C)C(=O)c1cccc(OC)c1	/	/	21.4	/	17.0
CCNC(=O)C1CCCN(C(=O)c2ccc(C)c(F)c2)CC1 (stereo not drawn)	/	/	-1.1	/	15.6
COc1ccc(C2CC(c3ccc(C)o3)=NN2C(C)=O)cc1 (stereo not drawn)	-128.2	-63.5	29.8	-18.2	-43.8
